Measurements: PubChem BioAssay (NCI)
Compounds without any hit were thinned out: in the full panel of roughly 79,000, 15% have a hit. A number with no mark means an inactive call. Cut-off read from the data, not from the text of the source: active = growth inhibition above about 70%; inactive = the rest.

Experiment: NCI Yeast Anticancer Drug Screen. Data for the bub3 strain (AID 167)
Conditions: S. cerevisiae bub3 mutant strain, at 1.2 µM, stronger effect = higher value
In short: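 Growth of a checkpoint-deficient yeast mutant is measured after compound exposure. Values represent inhibition relative to vehicle.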
In the case of `O=CC=C(c1ccccc1)c1ccccc1`, the growth inhibition is reported as -11%. For `FC(F)(F)c1nc2nc(Cl)c(Cl)nc2n1CCCN1CCOCC1`, the growth inhibition was 0%. Work on `BrCC[P+](c1ccccc1)(c1ccccc1)c1ccccc1` yielded a growth inhibition of -70%. Work on `N#CSc1ccc(S(N)(=O)=O)cc1` yielded a growth inhibition of -23%. Molecule `O=[N+]([O-])c1ccc2nc3ccccc3cc2c1` has a growth inhibition of -2%. Work on `O=C(NC(Nc1ccc(F)c(Cl)c1)(C(F)(F)F)C(F)(F)F)C(C(F)(F)F)C(F)(F)F` yielded a growth inhibition of 5%. `O=C(/C=C\c1ccc(Cl)cc1Cl)c1cccs1` showed a growth inhibition of 10%. With `O=C(NCCCCNCCCNC(=O)c1cc(-c2ccccc2)nc2ccccc12)c1cc(-c2ccccc2)nc2ccccc12` the growth inhibition was -2%. In the case of `NC(=NCc1ccccc1)N/N=C\c1ccnc2ccccc12`, the growth inhibition is reported as 0%. Molecule `CCCCN(CCCC)CCSc1ccc(Cl)cc1` has a growth inhibition of -9%. Work on `COc1cc(C2C3=C(COC3=O)Oc3cc4c(cc32)OCO4)ccc1O` (stereo not drawn) yielded a growth inhibition of -2%. `C#CCCCc1ccccc1` showed a growth inhibition of -31%. Molecule `CCc1ccc(NS(=O)(=O)c2ccccc2)c([N+](=O)[O-])c1` has a growth inhibition of -3%. Molecule `COc1ccc(C2c3cc4c(cc3OC(C)(O)C2C)OCO4)c(OC)c1` (stereo not drawn) has a growth inhibition of -4%. Work on `COC(=O)c1ccc(CCC2=CC(=O)C(Br)=CC2=O)cc1` yielded a growth inhibition of -20%. Work on `NNC(=O)CCc1ccc2ccc3ccccc3c2c1` yielded a growth inhibition of -8%. Molecule `Cn1c2ccccc2c(=O)c2cc(NC(=O)CCCCC(=O)Nc3ccc4c(c3)c(=O)c3ccccc3n4C)ccc21` has a growth inhibition of -4%. With `CC(CC(C)(C)[N+](C)(C)C)[N+](C)(C)C` (stereo not drawn) the growth inhibition was -2%. For `CC1CCN(CCC(=O)c2ccc(Cl)cc2)CC1`, the growth inhibition was 1%. Work on `CCCCCCCCCCCCCCC(C(=O)[O-])[n+]1ccccc1` (stereo not drawn) yielded a growth inhibition of 2%. With `CNC1C(OC2C(OC3C(O)C(O)C(N=C(N)N)C(O)C3N=C(N)N)OC(C)C2(O)CO)OC(CO)C(O)C1O` (stereo not drawn) the growth inhibition was -2%. For `O=C(O)c1ccccc1-c1ccccc1C(=O)Nc1ccc2c(c1)Cc1ccccc1-2`, the growth inhibition was 4%. In the case of `O=[N+]([O-])c1cccc2nc3ccccc3c(NCCCN3CCOCC3)c12`, the growth inhibition is reported as -14%. In the case of `C=CC(C)(O)CCC1C(=C)C(O)CC2C(C)(C)CCCC12C` (stereo not drawn), the growth inhibition is reported as -4%. In the case of `CN1c2ccc(Cl)cc2C(=O)NC1c1ccc([N+](=O)[O-])s1` (stereo not drawn), the growth inhibition is reported as 0%. With `[O-][n+]1c2ccc(O)cc2nc2ccc(Br)cc21` the growth inhibition was 5%. In the case of `O=C1c2ccccc2-c2nc3ccccc3nc21`, the growth inhibition is reported as -19%. `CCCCN1C(=O)N(c2ccc(OCC)cc2)C2N(CCCC)C1C(C)(C)C2(C)C` (stereo not drawn) gave a growth inhibition of -9%. `CO[C@H]1C[C@](C)(O)Cc2cc3c(c(O)c21)C(=O)c1c(O)cc2c(c1C3=O)O[C@@H]1O[C@@]2(C)[C@H](O)[C@@H](N(C)C)[C@@H]1O` showed a growth inhibition of -15%. `COc1cc2c(cc1[N+](=O)[O-])C(=O)C(Br)(Br)CCC2` showed a growth inhibition of 9%. In the case of `O=C1OC(CCl)CN1/N=C/c1ccc([N+](=O)[O-])o1` (stereo not drawn), the growth inhibition is reported as -8%. In the case of `CN(C)CCOc1ccc2c(c1)C/C(=C/c1ncc([N+](=O)[O-])n1C)C2=O`, the growth inhibition is reported as 3%. For `CCCCCCCCCCCCCCCCCCN(C)CC(COP(=O)([O-])OCC[N+](C)(C)C)OC` (stereo not drawn), the growth inhibition was 9%. `CC(C)c1ccccc1NC(=O)/C(Cl)=C(\Cl)C(=O)O` gave a growth inhibition of 0%. Work on `O=[N+]([O-])C(=C(Sc1ccccc1)Sc1ccccc1)C(Cl)=C(Cl)Cl` yielded a growth inhibition of 6%. `C(=C\c1ccccc1)/COc1ccccc1C(N1CCOCC1)n1nc2ccccc2n1` (stereo not drawn) gave a growth inhibition of 1%. Work on `O=C1C(Nc2ccccc2)=C(Oc2ccccc2)C(=O)c2ccccc21` yielded a growth inhibition of 3%. With `CCN(CC)CCN1C(=O)c2cccc3cc(OC)cc(c23)C1=O` the growth inhibition was -9%. In the case of `CN(C)Cc1cc(N=Nc2ccc(Cl)cc2)cc(CN(C)C)c1O`, the growth inhibition is reported as 4%.

Same assay, conditions: S. cerevisiae bub3 mutant strain, at 3.7 µM, stronger effect = higher value
Work on `O=CC=C(c1ccccc1)c1ccccc1` yielded a growth inhibition of -13%. `FC(F)(F)c1nc2nc(Cl)c(Cl)nc2n1CCCN1CCOCC1` gave a growth inhibition of 4%. `BrCC[P+](c1ccccc1)(c1ccccc1)c1ccccc1` gave a growth inhibition of -32%. `N#CSc1ccc(S(N)(=O)=O)cc1` showed a growth inhibition of -37%. Molecule `O=[N+]([O-])c1ccc2nc3ccccc3cc2c1` has a growth inhibition of -2%. Molecule `O=C(NC(Nc1ccc(F)c(Cl)c1)(C(F)(F)F)C(F)(F)F)C(C(F)(F)F)C(F)(F)F` has a growth inhibition of 15%. Molecule `O=C(/C=C\c1ccc(Cl)cc1Cl)c1cccs1` has a growth inhibition of 22%. For `O=C(NCCCCNCCCNC(=O)c1cc(-c2ccccc2)nc2ccccc12)c1cc(-c2ccccc2)nc2ccccc12`, the growth inhibition was -1%. Molecule `NC(=NCc1ccccc1)N/N=C\c1ccnc2ccccc12` has a growth inhibition of 0%. For `CCCCN(CCCC)CCSc1ccc(Cl)cc1`, the growth inhibition was -5%. For `COc1cc(C2C3=C(COC3=O)Oc3cc4c(cc32)OCO4)ccc1O` (stereo not drawn), the growth inhibition was 1%. With `C#CCCCc1ccccc1` the growth inhibition was -33%. With `CCc1ccc(NS(=O)(=O)c2ccccc2)c([N+](=O)[O-])c1` the growth inhibition was 4%. Molecule `COc1ccc(C2c3cc4c(cc3OC(C)(O)C2C)OCO4)c(OC)c1` (stereo not drawn) has a growth inhibition of -1%. Work on `COC(=O)c1ccc(CCC2=CC(=O)C(Br)=CC2=O)cc1` yielded a growth inhibition of -11%. `NNC(=O)CCc1ccc2ccc3ccccc3c2c1` gave a growth inhibition of -4%. With `Cn1c2ccccc2c(=O)c2cc(NC(=O)CCCCC(=O)Nc3ccc4c(c3)c(=O)c3ccccc3n4C)ccc21` the growth inhibition was -5%. `CC(CC(C)(C)[N+](C)(C)C)[N+](C)(C)C` (stereo not drawn) showed a growth inhibition of -8%. In the case of `CC1CCN(CCC(=O)c2ccc(Cl)cc2)CC1`, the growth inhibition is reported as 6%. Work on `CCCCCCCCCCCCCCC(C(=O)[O-])[n+]1ccccc1` (stereo not drawn) yielded a growth inhibition of -27%. `CNC1C(OC2C(OC3C(O)C(O)C(N=C(N)N)C(O)C3N=C(N)N)OC(C)C2(O)CO)OC(CO)C(O)C1O` (stereo not drawn) showed a growth inhibition of -1%. `O=C(O)c1ccccc1-c1ccccc1C(=O)Nc1ccc2c(c1)Cc1ccccc1-2` showed a growth inhibition of 7%. Molecule `O=[N+]([O-])c1cccc2nc3ccccc3c(NCCCN3CCOCC3)c12` has a growth inhibition of 0%. In the case of `C=CC(C)(O)CCC1C(=C)C(O)CC2C(C)(C)CCCC12C` (stereo not drawn), the growth inhibition is reported as 7%. Molecule `CN1c2ccc(Cl)cc2C(=O)NC1c1ccc([N+](=O)[O-])s1` (stereo not drawn) has a growth inhibition of 2%. Work on `[O-][n+]1c2ccc(O)cc2nc2ccc(Br)cc21` yielded a growth inhibition of 16%. `O=C1c2ccccc2-c2nc3ccccc3nc21` showed a growth inhibition of -13%. `CCCCN1C(=O)N(c2ccc(OCC)cc2)C2N(CCCC)C1C(C)(C)C2(C)C` (stereo not drawn) showed a growth inhibition of -7%. With `CO[C@H]1C[C@](C)(O)Cc2cc3c(c(O)c21)C(=O)c1c(O)cc2c(c1C3=O)O[C@@H]1O[C@@]2(C)[C@H](O)[C@@H](N(C)C)[C@@H]1O` the growth inhibition was -11%. `COc1cc2c(cc1[N+](=O)[O-])C(=O)C(Br)(Br)CCC2` showed a growth inhibition of 36%. In the case of `O=C1OC(CCl)CN1/N=C/c1ccc([N+](=O)[O-])o1` (stereo not drawn), the growth inhibition is reported as -4%. Molecule `CN(C)CCOc1ccc2c(c1)C/C(=C/c1ncc([N+](=O)[O-])n1C)C2=O` has a growth inhibition of 10%. `CCCCCCCCCCCCCCCCCCN(C)CC(COP(=O)([O-])OCC[N+](C)(C)C)OC` (stereo not drawn) showed a growth inhibition of -8%. `CC(C)c1ccccc1NC(=O)/C(Cl)=C(\Cl)C(=O)O` showed a growth inhibition of 1%. With `O=[N+]([O-])C(=C(Sc1ccccc1)Sc1ccccc1)C(Cl)=C(Cl)Cl` the growth inhibition was 18%. In the case of `C(=C\c1ccccc1)/COc1ccccc1C(N1CCOCC1)n1nc2ccccc2n1` (stereo not drawn), the growth inhibition is reported as -14%. Molecule `O=C1C(Nc2ccccc2)=C(Oc2ccccc2)C(=O)c2ccccc21` has a growth inhibition of 9%. `CCN(CC)CCN1C(=O)c2cccc3cc(OC)cc(c23)C1=O` gave a growth inhibition of -3%. With `CN(C)Cc1cc(N=Nc2ccc(Cl)cc2)cc(CN(C)C)c1O` the growth inhibition was 2%.
